Compound activity (PubChem BioAssay)
TROY signal inh: inhibitors of TROY-driven NF-kB signaling, primary screen, Q293 LMP1-TROYcd cells, NF-kB luciferase, uHTS; inhibition, % at 10 µM; Q293 LMP1-TROYcd NF-kB luciferase reporter, 4 h; AID 1347056, 2019; actives 0.98% (n = 360,000);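 active = compounds whose plate-normalised and pattern-corrected inhibition of the luciferase reporter signal at the single screening dose is 50% or more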
EWS-Fli block: EWS/Fli-driven NR0B1 reporter inhibitors, primary screen, A673 cells, NR0B1 luciferase, luminescence, MLPCN library. viability-normalised. actives 0.67% (n = 350,000). AID 651661, 2012. inhibition, % at 12.6 µM;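 active = mean inhibition of at least 50% after viability correction, with every replicate also passing that limit; inconclusive = mean reaches 50% but only one of two replicates passes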;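 also: firefly luciferase signal divided by Alamar Blue viability fluorescence both relative to DMSO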
TWEAK Fn14 block: inhibitors of TWEAK-Fn14 signaling, primary screen, luciferase reporter cells, uHTS | inhibition, % at 10 µM | AID 1159606, 2016 | TWEAK-stimulated Fn14 reporter cells, luciferase luminescence, 8 h | actives 2% (n = 360,000); in the data active = inhibition above about 50%
LGR2 inh: inhibitors of bursicon-induced LGR2 CRE-luciferase signal, primary screen, cell-based, HEK293, CRE-luciferase reporter, bursicon stimulation. Drosophila bursicon receptor LGR2 (rickets). bursicon-stimulated, 4 h. inhibition, % at 9.99 µM. actives 0.35% (n = 380,000);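 active = drop in luminescence signal, shown as inhibition above about 50% in the replicate tests, limit read from the data, passing the limit was not always enough; inconclusive = probably only some replicates passing the limit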;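 also: agonist challenge used bursicon conditioned medium at about half maximal strength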
LMP1 NFkB inh: EBV LMP1-driven NF-kappaB luciferase reporter inhibitors, primary screen, cell-based, luminescence, single point. LMP1-induced NF-kappaB luciferase reporter cells. inhibition, % at 12.5 µM. actives 0.69% (n = 350,000). AID 504558, 2011; in the data active = inhibition above about 41%; inconclusive = no clear call, values can overlap the other calls;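 also: 0% = neutral control wells and 100% = reference inhibitor control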
* marks the source's active call; other numbers are inactive results; ? = inconclusive; nt = no result given; ! = not confirmed by another sample. In the library only some 2.6% were active in any assay of this set; here they are far more common.

SMILES	TROY signal inh	EWS-Fli block	TWEAK Fn14 block	LGR2 inh	LMP1 NFkB inh
COC(=O)C1=C(C)N(Cc2ccc(C(F)(F)F)cc2)C(=NCc2ccccc2)NC1c1cccc(Cl)c1 (configuration not stated)	nt	34	nt	53*	nt
CCN(CC)C(=O)c1ccc2nc([C@H]3C[C@H](O)[C@@H](CO)O3)[nH]c2c1	1	11	5	1	nt
COc1ccc(NC(=O)N(C)C[C@H]2OCCCC[C@H](C)Oc3ccc(NS(=O)(=O)c4ccc(C)cc4)cc3C(=O)N([C@@H](C)CO)C[C@@H]2C)cc1	nt	21	nt	-7	nt
Cc1ccccc1C(=O)Oc1cccc(Nc2ncnc3ccccc23)c1	51*	nt	53*	nt	5
CN(C)C1(CNC(=O)Nc2ccccc2)CCCCC1	3	-6	-4	-8	42*
CNC[C@@H]1Oc2ccc(NC(=O)CCN3CCOCC3)cc2C(=O)N([C@@H](C)CO)C[C@@H]1C	nt	-2	nt	14	nt
CC(=O)Nc1ccc(-c2ccnc3c2CC(C)(C(=O)NCc2ccco2)O3)cc1 (configuration not stated)	22	54*	19	10	nt
C[C@@H](CO)NC(=O)c1ccc2c3n(nc2c1)-c1ccccc1CO3	28	9	53*	?	24
Cc1cc(C(=O)COC(=O)c2ccc(O)cc2O)c(C)n1-c1ccc(OC(F)F)cc1	3	12	15	2	17
Cc1ccc(S(=O)(=O)Nc2ccc3c(c2)C(=O)N([C@@H](C)CO)C[C@H](C)[C@H](CN(C)CC2CCCCC2)OCCCC[C@@H](C)O3)cc1	nt	3	nt	4	nt
Cc1ccc2nc(CSc3nc(C)cc(C)c3C#N)[nH]c2c1	59*	nt	38	nt	-75
NC(=O)c1ccsc1NC(=O)COC(=O)c1ccc([N+](=O)[O-])o1	4	-5	9	-7	-1
Cc1onc(-c2ccccc2Cl)c1C(=O)NNC(=O)c1cccc(F)c1	6	0	76*	8	0
Cc1nc2cc(NC(=O)c3ccc(S(=O)(=O)N(C)c4ccccc4)cc3)ccc2o1	14	nt	74*	-16	-21
S=C(NCCSCc1ccc(Cl)cc1Cl)Nc1ccccc1	38	nt	17	nt	-4
Nc1n[nH]c2c1C1(CCCCC1)Cc1ccccc1-2	4	nt	-17	nt	1
COc1ccc(C(=O)N=c2nc3ccccn3s2)cc1	79*	nt	97*	nt	64*
COCOc1cc(O)c(C(=O)/C=C/c2ccccc2)c(OCOC)c1	21	8	71*	30	10
COc1cc(CN2CC3(CCN(S(=O)(=O)c4cccc(F)c4)CC3)c3c([nH]c4cc(OC)ccc34)[C@H]2CO)cc(OC)c1	nt	9	nt	7	nt
COCC#Cc1cnc2c(c1)C(=O)N([C@@H](C)CO)C[C@@H](C)[C@H](CN(C)C(=O)Nc1ccc(OC)cc1)O2	nt	4	nt	2	nt
O=C(CCN1CCOCC1)NCC1COc2ccccc2O1 (configuration not stated)	2	nt	-3	nt	10
COc1ccc2oc(C(=O)N3CCN(C(c4ccccc4)c4ccccc4)CC3)c(C)c2c1	13	12	9	11	8
CN(C)CCCN1c2ccccc2Sc2ccc(Cl)cc21	-10	5	-5	16	49*!
CN1CCN(C(=O)c2ccccc2N(Cc2ccccc2)S(C)(=O)=O)CC1	7	nt	72*	nt	1
Cc1ccc(C(=O)/C=C/c2ccccc2[N+](=O)[O-])cc1	-63	5	30	-53	-40
C[C@@H]1CN([C@H](C)CO)C(=O)c2cccc(NC(=O)C3CCOCC3)c2O[C@H]1CN(C)S(=O)(=O)c1ccc(F)cc1	nt	-9	nt	13	nt
COc1ccc(CN2C[C@@H](O)COC[C@H]3O[C@@H](CC(=O)NCc4ccncn4)CC[C@@H]32)cc1	nt	4	nt	13	nt
Cc1ccc(C)c(OCCn2nnc3ccccc32)c1	-29	-48	-18	-9	-16
